Assay results published in PubChem BioAssay AID1159580 (chemical genetic matrix, 2015).
Values joined by “and” are separate entries in the source; they are usually repeats but may differ in a detail not shown here. Identical values can stand only once. The whole screen tested about 5,500 compounds, of which about 2,000 (36%) were called active. Another 18% or so got no clear call; they are omitted. No stated cut-off is given here; in the data, active means normalized growth mostly below about 0.91 (no sharp cut-off); inconclusive means no clear call, values can overlap the other calls; inactive means mostly above about 0.92. The list shows a part of the results.

Assay: chemical genetic growth profiling, strain panel (AID 1159580);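 further: tested at 20 µM; growth read once vehicle control cultures reached saturation at 30 °C; 1 = growth at the plate median or of vehicle wells; lower values mean less growth of the strain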
Conditions: S. cerevisiae deletion strains, growth OD

Measured: normalized growth

Oc1c(I)cc(I)c2cccnc12
active: locus YAL013W, strain DEP1, active compounds read low 0.071 | locus YAL021C, strain ccr4, active compounds read low 0.091 | locus YAL026C, strain drs2, active compounds read low 0.0859 | locus YAL030W, strain snc1, active compounds read low 0.0764 | locus YBL061C, strain skt5, active compounds read low 0.0816 | locus YBR009C, strain hhf1, active compounds read low 0.0997 | locus YBR021W, strain FUR4, active compounds read low 0.129 | locus YBR023C, strain chs3, active compounds read low 0.077 | locus YBR171W, strain sec66, active compounds read low 0.114 | locus YBR229C, strain ROT2, active compounds read low 0.0677 | locus YBR231C, strain swc5, active compounds read low 0.0701 | locus YBR279W, strain paf1, active compounds read low 0.0764 | locus YCL011C, strain gbp2, active compounds read low 0.135 | locus YCL016C, strain dcc1, active compounds read low 0.0819 | locus YCL029C, strain bik1, active compounds read low 0.101 | locus YCL061C, strain MRC1, active compounds read low 0.0902 | locus YCL069W, strain vba3, active compounds read low 0.0885 | locus YCR088W, strain abp1, active compounds read low 0.0854 | locus YDL005C, strain med2, active compounds read low 0.104 | locus YDL035C, strain GPR1, active compounds read low 0.067 | locus YDL040C, strain nat1, active compounds read low 0.073 | locus YDL074C, strain BRE1, active compounds read low 0.104 | locus YDL101C, strain DUN1, active compounds read low 0.084 | locus YDL185W, strain tfp1, active compounds read low 0.0824 | locus YDL192W, strain arf1, active compounds read low 0.103 | locus YDR001C, strain nth1, active compounds read low 0.0844 | locus YDR069C, strain doa4, active compounds read low 0.0819 | locus YDR101C, strain arx1, active compounds read low 0.0994 | locus YDR137W, strain rgp1, active compounds read low 0.0996 | locus YDR150W, strain NUM1, active compounds read low 0.078 | locus YDR159W, strain sac3, active compounds read low 0.107 | locus YDR162C, strain NBP2, active compounds read low 0.0632 | locus YDR195W, strain ref2 0.337 | locus YDR297W, strain sur2, active compounds read low 0.0803 | locus YDR318W, strain mcm21, active compounds read low 0.101 | locus YDR334W, strain swr1, active compounds read low 0.0842 | locus YDR335W, strain msn5, active compounds read low 0.0856 | locus YDR388W, active compounds read low 0.0882 | locus YDR392W, strain spt3, active compounds read low 0.13 | locus YDR502C, strain sam2, active compounds read low 0.106 | locus YEL003W, strain gim4, active compounds read low 0.127 | locus YEL037C, strain rad23, active compounds read low 0.0807 | locus YEL061C, strain CIN8 (second series), active compounds read low 0.0847 | locus YEL061C, strain CIN8, active compounds read low 0.073 | locus YER015W, strain faa2, active compounds read low 0.0857 | locus YER016W, strain bim1, active compounds read low 0.0805 | locus YER110C, active compounds read low 0.115 | locus YER111C, strain swi4, active compounds read low 0.103 | locus YER155C, strain BEM2 (second series), active compounds read low 0.126 | locus YER155C, strain BEM2, active compounds read low 0.0881 | locus YER167W, strain BCK2, active compounds read low 0.0711 | locus YFR010W, strain ubp6, active compounds read low 0.0943 | locus YGL078C, strain dbp3, active compounds read low 0.258 | locus YGL086W, strain mad1, active compounds read low 0.0789 | locus YGL167C, strain pmr1, active compounds read low 0.0938 | locus YGL173C, strain kem1, active compounds read low 0.0913 | locus YGL227W, strain vid30, active compounds read low 0.0911 | locus YGL240W, strain doc1, active compounds read low 0.106 | locus YGL248W, strain PDE1, active compounds read low 0.0617 | locus YGL253W, strain hxk2, active compounds read low 0.0781 | locus YGR078C, strain PAC10, active compounds read low 0.0681 | locus YGR135W, strain pre9, active compounds read low 0.102 | locus YGR252W, strain gcn5, active compounds read low 0.308 | locus YHR013C, strain ard1, active compounds read low 0.141 | locus YHR027C, strain rpn1, active compounds read low 0.0845 | locus YHR030C, strain SLT2, active compounds read low 0.0746 and 0.163 | locus YHR079C, strain IRE1 (second series), active compounds read low 0.0873 | locus YHR079C, strain IRE1, active compounds read low 0.135 | locus YHR094C, strain hxt1, active compounds read low 0.0952 | locus YHR129C, strain ARP1, active compounds read low 0.0776 | locus YHR142W, strain chs7, active compounds read low 0.103 | locus YHR200W, strain rpn10, active compounds read low 0.2 | locus YIL066C, strain RNR3, active compounds read low 0.0647 | locus YIL073C, strain SPO22, active compounds read low 0.136 | locus YIL125W, strain kgd1, active compounds read low 0.174 | locus YIR030C, strain dcg1, active compounds read low 0.095 | locus YJL092W, strain hpr5, active compounds read low 0.0768 | locus YJL095W, strain BCK1 (second series), active compounds read low 0.0748 | locus YJL095W, strain BCK1, active compounds read low 0.081 and 0.123 | locus YJL115W, strain asf1, active compounds read low 0.102 | locus YJL129C, strain trk1, active compounds read low 0.148 | locus YJL134W, strain LCB3, active compounds read low 0.0694 | locus YJL154C, strain vps35, active compounds read low 0.0817 | locus YJL164C, strain tpk1, active compounds read low 0.0873 | locus YJL166W, strain qcr8, active compounds read low 0.0859 | locus YJL168C, strain set2, active compounds read low 0.0922 | locus YJL187C, strain SWE1 (second series), active compounds read low 0.064
